Bioassay records from PubChem.
nsP2pro primary: Primary qHTS for inhibitors of NSP2Pro chikungunya virus (CHIKV); Polyprotein P1234 (Chikungunya virus (strain S27-African prototype)), Q8JUX6; FRET peptide cleavage, nsP2pro, fluorescence 1 h; Potency, µM (highest dose often 24.9 µM), without a hit: top-dose activity change, negative = inhibition, usual class: inhibitors; hit rate 1.1% among 31,000; AID 1964107, 2024; calls by dose curve; also: nearly all actives have a fitted effect of over 60% in size
Target sequence (Q8JUX6 whole entry, looked up): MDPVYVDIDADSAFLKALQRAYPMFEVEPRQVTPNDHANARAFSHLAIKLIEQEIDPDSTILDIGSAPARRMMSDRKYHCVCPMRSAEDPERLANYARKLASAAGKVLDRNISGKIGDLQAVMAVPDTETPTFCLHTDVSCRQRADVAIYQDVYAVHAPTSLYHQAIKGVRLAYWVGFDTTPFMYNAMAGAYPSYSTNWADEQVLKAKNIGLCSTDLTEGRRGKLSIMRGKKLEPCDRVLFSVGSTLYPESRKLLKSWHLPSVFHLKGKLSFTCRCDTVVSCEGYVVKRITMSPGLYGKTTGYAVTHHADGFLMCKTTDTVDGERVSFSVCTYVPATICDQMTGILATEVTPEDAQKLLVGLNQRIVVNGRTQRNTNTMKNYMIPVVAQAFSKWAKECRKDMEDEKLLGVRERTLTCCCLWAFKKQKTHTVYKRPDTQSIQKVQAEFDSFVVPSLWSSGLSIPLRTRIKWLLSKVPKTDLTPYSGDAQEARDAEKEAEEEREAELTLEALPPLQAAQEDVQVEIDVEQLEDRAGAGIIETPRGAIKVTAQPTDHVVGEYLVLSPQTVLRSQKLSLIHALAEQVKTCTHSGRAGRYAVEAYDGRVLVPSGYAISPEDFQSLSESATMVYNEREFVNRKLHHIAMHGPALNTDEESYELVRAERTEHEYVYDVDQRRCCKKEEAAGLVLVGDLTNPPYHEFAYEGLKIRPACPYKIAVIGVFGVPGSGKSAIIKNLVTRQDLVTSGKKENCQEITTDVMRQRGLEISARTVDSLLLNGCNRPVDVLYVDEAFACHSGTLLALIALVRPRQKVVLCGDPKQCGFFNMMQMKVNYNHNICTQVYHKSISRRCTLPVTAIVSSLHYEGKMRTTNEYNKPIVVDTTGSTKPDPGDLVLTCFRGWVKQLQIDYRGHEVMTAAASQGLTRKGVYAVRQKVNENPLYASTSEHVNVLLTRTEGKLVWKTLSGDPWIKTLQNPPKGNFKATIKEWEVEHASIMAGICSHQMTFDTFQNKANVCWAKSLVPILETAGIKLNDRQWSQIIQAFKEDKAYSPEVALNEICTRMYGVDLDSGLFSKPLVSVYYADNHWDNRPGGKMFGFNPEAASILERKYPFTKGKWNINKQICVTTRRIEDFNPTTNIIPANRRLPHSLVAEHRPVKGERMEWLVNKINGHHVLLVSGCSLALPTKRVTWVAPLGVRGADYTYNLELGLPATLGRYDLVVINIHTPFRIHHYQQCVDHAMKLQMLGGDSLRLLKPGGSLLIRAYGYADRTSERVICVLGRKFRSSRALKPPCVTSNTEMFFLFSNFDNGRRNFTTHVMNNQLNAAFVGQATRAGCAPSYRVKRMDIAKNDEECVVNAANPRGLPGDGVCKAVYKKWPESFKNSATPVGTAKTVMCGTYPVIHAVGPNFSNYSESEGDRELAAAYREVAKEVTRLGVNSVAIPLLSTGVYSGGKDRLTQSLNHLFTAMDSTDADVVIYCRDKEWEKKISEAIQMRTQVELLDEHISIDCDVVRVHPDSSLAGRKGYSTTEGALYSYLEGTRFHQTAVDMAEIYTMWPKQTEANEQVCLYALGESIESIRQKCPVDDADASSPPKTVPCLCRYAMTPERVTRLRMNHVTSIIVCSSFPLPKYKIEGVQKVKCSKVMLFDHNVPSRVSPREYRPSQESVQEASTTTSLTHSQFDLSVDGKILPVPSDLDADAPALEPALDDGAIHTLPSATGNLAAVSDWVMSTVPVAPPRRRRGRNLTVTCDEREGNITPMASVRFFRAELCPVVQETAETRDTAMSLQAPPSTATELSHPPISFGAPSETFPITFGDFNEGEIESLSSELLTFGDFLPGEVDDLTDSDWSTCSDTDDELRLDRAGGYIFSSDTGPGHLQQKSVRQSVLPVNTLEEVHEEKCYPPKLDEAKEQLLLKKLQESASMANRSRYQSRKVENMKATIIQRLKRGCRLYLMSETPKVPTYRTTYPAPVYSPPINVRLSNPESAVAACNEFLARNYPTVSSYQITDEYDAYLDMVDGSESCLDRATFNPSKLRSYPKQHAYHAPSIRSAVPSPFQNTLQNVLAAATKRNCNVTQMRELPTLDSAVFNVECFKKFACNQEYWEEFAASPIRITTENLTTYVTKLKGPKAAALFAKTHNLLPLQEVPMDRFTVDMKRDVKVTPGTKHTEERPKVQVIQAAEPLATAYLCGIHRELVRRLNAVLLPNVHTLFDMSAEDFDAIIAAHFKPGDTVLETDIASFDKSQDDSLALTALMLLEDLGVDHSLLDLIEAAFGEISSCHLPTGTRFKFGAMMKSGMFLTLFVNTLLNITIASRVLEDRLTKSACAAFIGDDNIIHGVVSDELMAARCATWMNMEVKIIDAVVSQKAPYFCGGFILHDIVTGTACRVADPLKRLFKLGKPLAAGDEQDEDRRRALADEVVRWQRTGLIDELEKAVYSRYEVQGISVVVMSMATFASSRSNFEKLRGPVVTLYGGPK
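Enzyme 150 nM, substrate 2.5 uM (both final); Tris-HCl 10 mM pH 8.0 + 0.01% Tween 20; cpd up to 25 uM, 7 pts; 15 min preinc., 1 h RT; fluorescence ex 525/em 598.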
The depositor's hits bear a star; i = inactive; [ ] = remark or other dose. Shown is part of a subset that was picked to be rich in hits. % is scaled to controls: 0 for no effect and ±100 for the full control effect; potency is read from the fitted curve at half-maximal effect.

SMILES	nsP2pro primary
Cc1nn(-c2ccc(F)cc2)c(C)c1[C@@H]1C=C[C@@H](NC(=O)NC(C)C)C1	-8%[39.2 µM]
COc1ccc(C2CC(=O)c3c([nH]c(C(=O)OCc4ccccc4)c3C)C2)cc1OC (stereo unspecified)	-17%
COc1ccnc(NC(=S)N2CCN(c3ccccc3C(F)(F)F)CC2)c1	-1%
CCC(=C(CC)c1ccc(OP(=O)(O)O)cc1)c1ccc(OP(=O)(O)O)cc1	3%[0.199 µM]
Fc1ccc(CNc2nc(-c3ccccc3C(F)(F)F)nc3ccccc23)cc1	2%
Nc1nc(C2CC(N)C2)cc(N2CCCN(Cc3cccs3)CC2)n1 (stereo unspecified)	-1%
Cc1ccc(-c2cc(C(=O)Nc3ccccc3Cl)c3ccccc3n2)cc1C	4%
CCOc1ccc(-c2nc(CNC(=O)Nc3ccccc3)c(C)o2)cc1	-18%
COc1c(O)cc2oc(-c3ccccc3)cc(=O)c2c1O	-8%
Cc1c(C(=O)OC2CCCCC2)[nH]c2c1C(=O)CC(c1ccccc1Cl)C2 (stereo unspecified)	-15%
CN(C)c1ccc(-c2ccc(=O)n(CC(=O)NCCc3ccccc3)n2)cc1	i
COc1cccc(-c2cc(C(=O)NCc3c(C)cc(C)[nH]c3=O)c3c(c2)N(C(C)C)CCO3)c1OC	4%
COc1ccc(NC(=O)C2=C(C)NC(Nc3nc4ccccc4o3)=NC2c2ccccc2Br)cc1 (stereo unspecified)	-11%
COc1ccc(C(=O)N2CCCN(c3nnc4ccc(Cl)cn34)CC2)cn1	-24%
CC(Cc1ccc2c(c1)OCO2)NCC(O)c1ccc(O)c(O)c1 (stereo unspecified)	11µM*
OC[C@H]1O[C@@H](c2ccc(F)c(Cc3cc4ccccc4s3)c2)[C@H](O)[C@@H](O)[C@@H]1O	12%
O=C(c1nc2c(o1)CCN(Cc1cccc(F)c1)CC2)N1CCOCC1	2.8µM*
CCNC(=O)c1ccc(-c2ccc3ncnc(NCc4nccs4)c3c2)o1	-6%
C=CCSc1nnc(-c2cccc3ccccc23)o1	2%
CC1=CC2OC3[C@H](O)C[C@@](C)([C@]34CO4)[C@@]2(CO)[C@H](O)C1=O (stereo partly specified)	0.31µM*
C=C1C(=O)O[C@@H]2[C@H]3C(=C)[C@@H](O)C[C@H]3C(=C)C[C@@H](O)[C@@H]12	35%
COc1ccc(NC(=O)c2c(NCc3sccc3C)sc3c2CCCC3)c(OC)c1	-13%
OC[C@H]1O[C@@H](OC[C@H]2O[C@@H](O[C@@H]3[C@@H](O)[C@H](O)O[C@H](CO)[C@H]3O)[C@H](O)[C@@H](O[C@@H]3O[C@H](CO)[C@@H](O)[C@H](O)[C@H]3O)[C@@H]2O)[C@H](O)[C@@H](O)[C@@H]1O	-3%
Cc1cc(C)nc(NC(=S)N2CCN(c3nc(C)cnc3C)CC2)c1	1%
CCOC(=O)NNc1ccc(N(CC)CC(C)O)nn1 (stereo unspecified)	11µM*
SMILES	nsP2pro primary
O=C(Nc1ccccc1)c1cnc(N2CCCCC2)c2ccccc12	13%
C=CCNc1oc(-c2cccc3ccccc23)nc1C#N	3%
C[C@H](NCCc1ccc(O)cc1)[C@H](O)c1ccc(O)cc1	-1%
CC(=O)c1cccc(NC(=O)c2c(C)nn(-c3ccc(F)cc3)c2-n2cccc2)c1	10µM*
CCOC(=O)c1c(Nc2ccccc2)nnc(-c2ccccc2)c1-c1ccccc1	-16%
CN(CC(=O)N(Cc1ccc(C2CCCCC2)cc1)c1ccc(C(=O)O)cc1)S(=O)(=O)c1c(F)c(F)c(F)c(F)c1F	124%
COc1ccc(-n2c(-c3ccccc3F)nc3c(cnn3-c3ccc(C)cc3)c2=O)cc1	11µM*
Cc1cccc(C(=O)Nc2ccc3ncnc(N4CCCCC4)c3c2)c1	34%
O=C1Nc2ccccc2CN(CC2CCCC2)C12CCNC2 (stereo unspecified)	13µM*
COc1ccc(-c2ncc(CN3CCCC4(C3)CN(C)C(=O)O4)cn2)cc1 (stereo unspecified)	-8%
Cc1cc(C)c2c(N)c(C(=O)NCc3ccc(Cl)cc3)sc2n1	-4%
COc1ccc(OC)c(NC(=O)CN2C(=O)c3ccccc3Sc3ccc(C(=O)N4CCCC4)cc32)c1	-5%
C=Cc1cc2oc(-c3ccc(O)c(F)c3)nc2cc1O	33%
CCO/N=C(\C(=O)N[C@@H]1C(=O)N2C(C(=O)O)=C(Sc3nc(-c4cc[n+](C)cc4)cs3)CS[C@H]12)c1nsc(NP(=O)(O)O)n1	11µM*
O=C(Cc1ccc(Cl)c(Cl)c1)Nc1ccc([S+](=O)([O-])Nc2nnc(-c3ccccn3)s2)cc1	i
COc1ccc(S(=O)(=O)N2C[C@@H]3C[C@H](C2)c2ccc(NS(=O)(=O)c4cccc(F)c4)c(=O)n2C3)cc1	24%
CCOC(=O)c1ccc(-c2ccc3ncnc(NCc4ccc(C)o4)c3c2)o1	-3%
Cc1cccc(N2CCN(S(=O)(=O)c3cc(C(=O)Nc4ccc(Oc5ccccc5)cc4)ccc3F)CC2C)c1 (stereo unspecified)	-13%
COC(=O)c1ccccc1NC(=O)CSc1nc2sc3c(c2c(=O)[nH]1)CCCC3	10µM*
CC(=O)OC12CC(C)C(O)C1/C=C(/COC1OC(CO)C(O)C(O)C1O)CCC1C(/C=C(\C)C2=O)C1(C)C (stereo unspecified)	2%[10 µM]
CC(C)=CCC/C(C)=C/CC/C(C)=C/CC/C(C)=C/CC1=C(C)C(=O)c2ccccc2C1=O	-27%
[Mn].[O]=[Mn][OH].[O]=[Mn][OH]	-3%
CC(C(=O)O)c1ccc(C(=O)c2cccs2)cc1 (stereo unspecified)	-17%[39.2 µM]
O=C1N/C(=C\c2ccco2)C(=O)N1Cc1ccccc1	13µM*
OCCN1CCN(C(c2ccc(Cl)cc2Cl)c2sc3nc(-c4ccco4)nn3c2O)CC1 (stereo unspecified)	0%
SMILES	nsP2pro primary
CCCCOc1ccc(C(=O)Nc2ccc(F)cc2F)cc1	-8%
CN(C(=O)c1cc2nc(-c3ccco3)cc(C(F)(F)F)n2n1)c1ccc(OC(F)(F)Cl)cc1	-25%
CCOc1ccccc1NC(=O)Cn1c(=O)n(Cc2ccco2)c(=O)c2cccnc21	-8%
CCOC(=O)C1CCN(C(=O)Cn2ncc3c4ccccc4n(C)c3c2=O)CC1	-15%
CCSc1ncc(Cl)c(C(=O)N(Cc2ccccc2)Cc2ccco2)n1	-17%
Cc1cc(S(=O)(=O)N[C@@H]2CCOC[C@H]2Oc2ccccn2)c(C)s1	i
CCCCN(C)C(=O)Cn1nc(-c2ccc(C(C)=O)cc2)ccc1=O	-6%
CN1C(C(=O)Nc2ccc(OC(F)(F)F)cc2)=CC(c2cccs2)=NS1(=O)=O	-15%
O=C(O)c1ccc(-c2ccc3ncnc(NCc4nccs4)c3c2)o1	11µM*
CCOc1ccc(C(c2c(O)cc(C)n(Cc3ccco3)c2=O)N2CCN(C)CC2)cc1 (stereo unspecified)	13µM*
CCCOc1ccc(C(=O)N(Cc2ccc(Cl)cc2)Cc2ccco2)cc1	-14%
COc1cc(C)c(-c2nc(CN3CCOC(CCN)C3)c(C)o2)cc1C (stereo unspecified)	0%
Fc1cccc(-c2nc3ccccc3s2)c1	-2%
CCOC(=O)c1nn(-c2ccc(OC)cc2)c(=O)c2c(N)scc12	11µM*
